# ± gives the standard deviation of the averaged measurements. Targets with the largest changes are over-represented here; the source holds about 6,200 in all.
# Compound: Nc1ncnc2c1ncn2[C@@H]1O[C@H](COP(=O)(O)OP(=O)(O)NP(=O)(O)O)[C@@H](O)[C@H]1O [adenylyl imidodiphosphate]
# Test: NP40-soluble protein abundance relative to vehicle (solubility fold change) (ratio); higher = more soluble protein in presence of AMP-PNP
# How it was run: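 Eight concentrations, 0.1 to 10 mM, were tested on Jurkat crude lysate for 10 min at room temperature and then 3 min at 37 °C, in three independent experiments. The lysate was solubilised with 0.8% NP40 and benzonase, ultracentrifuged, and the supernatant TMT-labelled for LC-MS/MS. Each value is the fold change against the detergent-processed vehicle in its own replicate, from vsn-normalised intensities.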
# Chain of UniProt Q8WUI4 (Q8WUI4 whole entry, one chain of several): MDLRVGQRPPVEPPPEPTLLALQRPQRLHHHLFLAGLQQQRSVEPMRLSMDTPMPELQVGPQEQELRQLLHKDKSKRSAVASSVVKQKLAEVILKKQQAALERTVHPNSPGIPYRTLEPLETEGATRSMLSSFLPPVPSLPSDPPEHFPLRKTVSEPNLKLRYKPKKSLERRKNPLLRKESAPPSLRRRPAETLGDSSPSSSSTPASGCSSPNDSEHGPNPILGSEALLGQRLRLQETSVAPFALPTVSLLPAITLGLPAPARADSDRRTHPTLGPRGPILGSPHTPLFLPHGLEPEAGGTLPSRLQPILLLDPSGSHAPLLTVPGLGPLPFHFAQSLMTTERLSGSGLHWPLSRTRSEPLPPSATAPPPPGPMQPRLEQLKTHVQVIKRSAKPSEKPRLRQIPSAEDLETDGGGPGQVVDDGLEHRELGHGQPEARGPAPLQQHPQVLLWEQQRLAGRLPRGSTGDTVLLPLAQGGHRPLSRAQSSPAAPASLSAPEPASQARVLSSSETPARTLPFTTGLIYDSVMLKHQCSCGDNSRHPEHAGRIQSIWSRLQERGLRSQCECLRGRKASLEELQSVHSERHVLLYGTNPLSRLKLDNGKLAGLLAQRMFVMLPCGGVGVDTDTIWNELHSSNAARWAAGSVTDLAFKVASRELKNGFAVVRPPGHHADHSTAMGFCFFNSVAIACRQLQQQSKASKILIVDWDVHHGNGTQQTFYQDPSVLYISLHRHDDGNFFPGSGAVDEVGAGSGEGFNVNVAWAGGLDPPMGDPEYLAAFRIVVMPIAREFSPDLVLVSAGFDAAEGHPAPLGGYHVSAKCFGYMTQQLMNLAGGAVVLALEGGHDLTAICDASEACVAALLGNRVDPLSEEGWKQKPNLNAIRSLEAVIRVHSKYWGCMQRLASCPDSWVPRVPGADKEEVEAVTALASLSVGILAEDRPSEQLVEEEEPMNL
# Chain of UniProt Q9UKT5 (Q9UKT5 whole entry, one chain of several): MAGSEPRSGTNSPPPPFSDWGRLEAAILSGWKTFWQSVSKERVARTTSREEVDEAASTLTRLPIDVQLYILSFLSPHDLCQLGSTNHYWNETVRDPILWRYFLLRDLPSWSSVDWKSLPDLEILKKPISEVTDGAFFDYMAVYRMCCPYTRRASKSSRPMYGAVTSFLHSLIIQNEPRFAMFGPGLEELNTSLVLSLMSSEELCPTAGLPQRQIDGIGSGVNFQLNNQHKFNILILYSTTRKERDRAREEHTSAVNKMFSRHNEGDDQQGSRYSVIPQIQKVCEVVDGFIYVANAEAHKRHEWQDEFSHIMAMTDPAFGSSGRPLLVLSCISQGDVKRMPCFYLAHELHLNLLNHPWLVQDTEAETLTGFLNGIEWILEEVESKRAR
# Chain of UniProt O75155 (O75155 whole entry): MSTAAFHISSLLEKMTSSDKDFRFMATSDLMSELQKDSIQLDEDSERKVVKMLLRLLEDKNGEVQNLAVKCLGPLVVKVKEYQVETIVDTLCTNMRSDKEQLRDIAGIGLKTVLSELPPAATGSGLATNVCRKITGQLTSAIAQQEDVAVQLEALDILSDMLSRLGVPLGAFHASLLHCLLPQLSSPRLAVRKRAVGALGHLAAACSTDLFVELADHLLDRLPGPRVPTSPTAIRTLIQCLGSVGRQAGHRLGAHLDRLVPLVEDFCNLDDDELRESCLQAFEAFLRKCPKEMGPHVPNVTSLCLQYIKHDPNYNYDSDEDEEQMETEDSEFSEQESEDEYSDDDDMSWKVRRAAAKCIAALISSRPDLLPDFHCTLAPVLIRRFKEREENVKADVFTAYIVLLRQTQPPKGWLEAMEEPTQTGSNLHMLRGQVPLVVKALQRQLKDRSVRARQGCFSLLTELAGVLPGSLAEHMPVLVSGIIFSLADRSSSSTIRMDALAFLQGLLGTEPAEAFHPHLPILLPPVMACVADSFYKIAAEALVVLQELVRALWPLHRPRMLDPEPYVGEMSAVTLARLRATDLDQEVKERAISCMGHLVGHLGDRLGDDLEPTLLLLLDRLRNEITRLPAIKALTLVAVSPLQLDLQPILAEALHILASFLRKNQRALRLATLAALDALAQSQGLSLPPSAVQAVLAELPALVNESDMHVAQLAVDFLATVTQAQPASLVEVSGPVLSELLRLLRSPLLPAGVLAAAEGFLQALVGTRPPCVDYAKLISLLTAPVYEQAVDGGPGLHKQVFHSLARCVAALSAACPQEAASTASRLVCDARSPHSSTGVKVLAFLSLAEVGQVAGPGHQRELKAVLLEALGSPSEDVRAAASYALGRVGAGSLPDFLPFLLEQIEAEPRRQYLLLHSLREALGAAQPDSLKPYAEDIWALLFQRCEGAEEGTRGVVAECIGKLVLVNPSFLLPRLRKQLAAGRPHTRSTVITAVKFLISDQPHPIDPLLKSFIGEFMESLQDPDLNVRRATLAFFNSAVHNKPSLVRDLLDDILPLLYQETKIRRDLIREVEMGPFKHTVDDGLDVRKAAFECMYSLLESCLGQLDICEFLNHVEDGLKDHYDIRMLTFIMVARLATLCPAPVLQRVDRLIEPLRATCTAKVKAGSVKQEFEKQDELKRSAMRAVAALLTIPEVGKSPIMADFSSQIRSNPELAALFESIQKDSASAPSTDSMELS
# Chain of UniProt Q9H9L4 (Q9H9L4 whole entry, one chain of several): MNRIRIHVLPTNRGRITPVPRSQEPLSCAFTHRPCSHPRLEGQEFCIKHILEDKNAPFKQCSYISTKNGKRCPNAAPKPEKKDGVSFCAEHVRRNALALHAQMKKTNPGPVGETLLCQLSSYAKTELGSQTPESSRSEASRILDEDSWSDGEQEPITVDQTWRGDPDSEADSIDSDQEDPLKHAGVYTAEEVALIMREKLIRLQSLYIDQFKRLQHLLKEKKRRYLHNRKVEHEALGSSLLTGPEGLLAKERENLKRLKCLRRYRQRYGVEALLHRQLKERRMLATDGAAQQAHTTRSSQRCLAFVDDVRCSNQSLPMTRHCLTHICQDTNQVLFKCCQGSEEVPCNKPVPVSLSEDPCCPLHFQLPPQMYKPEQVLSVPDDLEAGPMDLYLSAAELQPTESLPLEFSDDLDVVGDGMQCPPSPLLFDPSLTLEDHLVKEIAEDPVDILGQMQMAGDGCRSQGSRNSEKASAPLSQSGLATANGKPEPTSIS
# Chain of UniProt Q9Y5U2 (Q9Y5U2 whole entry, one chain of several): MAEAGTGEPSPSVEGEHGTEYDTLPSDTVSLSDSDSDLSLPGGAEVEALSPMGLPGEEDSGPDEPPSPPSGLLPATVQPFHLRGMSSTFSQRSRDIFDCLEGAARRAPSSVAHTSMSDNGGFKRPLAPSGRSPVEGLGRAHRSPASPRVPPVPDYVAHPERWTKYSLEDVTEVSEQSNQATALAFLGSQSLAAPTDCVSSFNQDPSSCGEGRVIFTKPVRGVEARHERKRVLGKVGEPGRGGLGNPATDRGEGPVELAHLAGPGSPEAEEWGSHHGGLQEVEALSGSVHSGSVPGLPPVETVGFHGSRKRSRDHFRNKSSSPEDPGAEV
# Chain of UniProt Q5ST30 (Q5ST30 whole entry, one chain of several): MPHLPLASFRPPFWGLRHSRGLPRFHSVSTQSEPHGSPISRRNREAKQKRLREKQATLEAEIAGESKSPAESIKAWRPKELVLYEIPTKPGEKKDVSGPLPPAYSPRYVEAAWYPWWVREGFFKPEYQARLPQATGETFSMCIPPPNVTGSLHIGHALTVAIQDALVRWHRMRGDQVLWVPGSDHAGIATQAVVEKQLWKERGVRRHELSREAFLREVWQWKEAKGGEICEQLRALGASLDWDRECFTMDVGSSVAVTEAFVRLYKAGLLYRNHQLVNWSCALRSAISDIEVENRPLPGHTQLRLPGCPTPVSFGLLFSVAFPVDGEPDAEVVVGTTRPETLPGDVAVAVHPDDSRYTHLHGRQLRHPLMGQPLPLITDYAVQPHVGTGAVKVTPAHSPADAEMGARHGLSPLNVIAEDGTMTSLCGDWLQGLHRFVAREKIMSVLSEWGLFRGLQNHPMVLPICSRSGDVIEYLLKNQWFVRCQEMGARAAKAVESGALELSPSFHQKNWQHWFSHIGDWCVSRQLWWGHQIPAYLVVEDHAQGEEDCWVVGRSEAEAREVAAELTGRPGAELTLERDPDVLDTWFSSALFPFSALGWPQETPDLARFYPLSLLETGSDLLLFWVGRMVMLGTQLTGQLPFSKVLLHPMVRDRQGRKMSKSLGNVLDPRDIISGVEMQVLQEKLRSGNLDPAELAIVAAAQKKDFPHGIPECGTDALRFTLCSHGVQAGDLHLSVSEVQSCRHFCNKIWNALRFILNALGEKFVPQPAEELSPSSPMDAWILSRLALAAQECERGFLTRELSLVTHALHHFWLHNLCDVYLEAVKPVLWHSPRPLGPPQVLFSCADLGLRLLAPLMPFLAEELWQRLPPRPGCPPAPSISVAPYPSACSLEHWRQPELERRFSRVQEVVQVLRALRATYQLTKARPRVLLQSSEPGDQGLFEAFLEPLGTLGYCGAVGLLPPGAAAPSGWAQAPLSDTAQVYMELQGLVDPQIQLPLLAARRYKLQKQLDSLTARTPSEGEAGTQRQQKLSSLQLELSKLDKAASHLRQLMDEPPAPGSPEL
# Chain of UniProt O43765 (O43765 whole entry): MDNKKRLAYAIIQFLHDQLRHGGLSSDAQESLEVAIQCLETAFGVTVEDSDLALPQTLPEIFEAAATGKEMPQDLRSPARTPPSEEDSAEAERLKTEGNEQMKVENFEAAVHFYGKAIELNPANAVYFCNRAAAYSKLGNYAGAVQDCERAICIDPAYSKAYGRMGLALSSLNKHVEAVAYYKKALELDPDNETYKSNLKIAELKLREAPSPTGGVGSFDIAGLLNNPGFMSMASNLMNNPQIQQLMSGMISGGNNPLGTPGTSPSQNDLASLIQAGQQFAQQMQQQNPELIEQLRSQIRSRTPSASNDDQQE
# Chain of UniProt Q96C57 (Q96C57 whole entry, one chain of several): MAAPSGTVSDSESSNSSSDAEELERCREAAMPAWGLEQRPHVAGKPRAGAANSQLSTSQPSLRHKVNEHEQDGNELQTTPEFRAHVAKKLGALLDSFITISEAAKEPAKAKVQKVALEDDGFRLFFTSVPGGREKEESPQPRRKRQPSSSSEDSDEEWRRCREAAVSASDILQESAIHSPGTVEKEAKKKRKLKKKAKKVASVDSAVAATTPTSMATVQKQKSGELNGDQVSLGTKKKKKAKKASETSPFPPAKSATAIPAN
Target,NP40-soluble protein abundance (concentration: 1mM),NP40-soluble protein abundance (concentration: 2mM),NP40-soluble protein abundance (concentration: 4mM),NP40-soluble protein abundance (concentration: 6mM),NP40-soluble protein abundance (concentration: 8mM),NP40-soluble protein abundance (concentration: 10mM)
A0A0A6YYH1|H0YLI7|P59780|Q7Z6K5-2 (UniProt Q7Z6K5+P59780+H0YLI7),1 ± 0.04,1.01 ± 0.011,0.9742 ± 0.0072,0.974 ± 0.028,0.965 ± 0.032,0.968 ± 0.017
K7EIU8|Q13485 (UniProt Q13485),0.986 ± 0.065,0.936 ± 0.062,0.99 ± 0.091,1.04 ± 0.084,1.08 ± 0.08,1.03 ± 0.093
L0R819 (UniProt Q9NWL6),1.04 ± 0.017,1.03 ± 0.074,1.01 ± 0.026,0.996 ± 0.089,0.972 ± 0.055,1 ± 0.044
A8MXP9|P43243 (UniProt P43243),1.03 ± 0.033,1.07 ± 0.016,1.05 ± 0.016,1.07 ± 0.042,1.08 ± 0.025,1.1 ± 0.028
D6RAJ6|Q9UKT5|Q9UKT5-2 (UniProt Q9UKT5),1.01 ± 0.035,0.996 ± 0.032,0.986 ± 0.024,0.975 ± 0.026,0.983 ± 0.035,0.981 ± 0.045
H0YHA7|J3QQ67|Q07020|Q07020-2 (UniProt Q07020),1.02 ± 0.038,0.9774 ± 0.0023,1.01 ± 0.086,0.9115 ± 0.0037,0.766 ± 0.042,1.04 ± 0.082
SGTA (UniProt O43765),1.03 ± 0.052,1.15 ± 0.079,0.99 ± 0.03,1.01 ± 0.037,0.943 ± 0.054,1.02 ± 0.085
F5H7W8|Q96C57 (UniProt Q96C57),1.17 ± 0.015,1.26 ± 0.088,1.25 ± 0.058,1.29 ± 0.047,1.34 ± 0.062,1.37 ± 0.12
K7ER90|O75821|K7EL60 (UniProt O75821),1.02 ± 0.075,1.1 ± 0.077,1.11 ± 0.095,1.24 ± 0.045,1.27 ± 0.074,1.42 ± 0.14
J3KNN5|Q9UJV9 (UniProt Q9UJV9),1.11 ± 0.029,1.1 ± 0.043,1.13 ± 0.073,1.12 ± 0.035,1.15 ± 0.053,1.22 ± 0.065
CAND2 (UniProt O75155),0.973 ± 0.018,0.942 ± 0.027,0.986 ± 0.045,1 ± 0.066,1.01 ± 0.031,1.02 ± 0.023
A0A0A0MTG1|A0A0G2JIA5|A0A140T8Y0|A0A140TA35|A0A140TA36|A0A140TA40|A0A140TA45|Q5ST30|Q5ST30-4|A0A0G2JL52|B4E0K6|B7ZL25 (UniProt Q5ST30),1 ± 0.017,0.992 ± 0.051,0.992 ± 0.02,0.98 ± 0.034,0.979 ± 0.022,0.969 ± 0.04
J3KPH8|Q8WUI4|Q8WUI4-3|Q8WUI4-4|Q8WUI4-5|Q8WUI4-6|Q8WUI4-7|Q8WUI4-8 (UniProt Q8WUI4),0.979 ± 0.04,1 ± 0.027,1 ± 0.026,0.98 ± 0.024,0.998 ± 0.067,0.9557 ± 0.0038
F8VX10|F8VXI8|Q9H9L4 (UniProt Q9H9L4),1.01 ± 0.014,1.06 ± 0.033,1.05 ± 0.033,1.02 ± 0.066,1.031 ± 0.0027,1.04 ± 0.044
C9JJV1|Q9Y5U2|Q9Y5U2-2|A6NCC9|C9JHT9|E9PME3 (UniProt Q9Y5U2),1.01 ± 0.013,1.04 ± 0.076,1.01 ± 0.01,0.968 ± 0.047,0.951 ± 0.048,0.968 ± 0.068

# From the supplement of paper PMC6411743
